The record followed here is PubChem BioAssay (Tox21).

Results filed as inconclusive are left out. Unmarked numbers belong to inactive results. Calls come from the whole dose curve; as a rule, active = well fitted cell-killing curve with a large enough effect in the repeat runs; inconclusive = weak or mixed curves; inactive = flat fitted curve, though single readings scatter.
% is set by controls: 0 for no effect and ±100 for the full control effect.

The assay can be described thus: qHTS assay to identify small molecule antagonists of the TGF-beta/Smad signaling pathway - cell viability counter screen (AID 1346824). Note: nearly all actives have a fitted effect of over 50% in size. The conditions noted are these: SBE-bla HEK293T viability, CellTiter-Glo luminescence; series mostly up to 76.8 µM; viability change, negative = cytotoxic: at the top concentration. An excerpt: U.S. Tox21 Program National Center for Advancing Translational Sciences [NCATS] NIH Chemical Genomics Center [NCGC] U.S. Environmental Protection Agency [EPA] National Institutes of Environmental Health Sciences [NIEHS] National Toxicology Program [NTP] U.S. Food and Drug Administration [FDA] Tox21 Assay Overview: Transforming growth factor beta (TGF-beta) superfamily consists of a large number of structurally related dimeric proteins that act as hormones or local mediators in regulating a wide range of biological functions. This superfamily includes TGF-betas themselves, the bone morphogenetic proteins (BMPs) and the activins. These ligands induce oligomerization of serine/threonine receptor kinases and phosphorylate the cytoplasmic signaling molecules of Smad protein family. CellSensor SBE-bla HEK 293T cell line (Life Technologies, Carlsbad, CA), responsive to TGF-beta was used to screen Tox21 10K compound library for identification of agonists/antagonists of the Smad signaling pathway. This cell line contains a beta-lactamase reporter gene under control of the Smad binding element (SBE) stably integrated into HEK 293T cells. Also cytotoxicity of the compounds was tested in parallel by measuring the cell viability using CellTiter-Glo assay system in the same wells.
Tox21 Assay Protocol Summary: SBE-bla HEK 293T cells were dispensed at 4,000/well in 5 uL of assay medium into black wall/clear-bottom 1536-well plates using a Multidrop Combi (ThermoFisher Scientific, Waltham, MA) dispenser. After the assay plates were incubated at 37 C and 5% CO2 for an overnight, 23 nL of compounds dissolved in DMSO, positive controls or DMSO only was transferred to the assay plate by a Pintool station (Kalypsys, San Diego, CA). Compound transfer was followed by the addition of 1 uL of 0.25 ng/mL TGF-beta1 or assay buffer using two separate tips of Flying Reagent Dispenser (FRD, Aurora Discovery, San Diego, CA). The assay plates were incubated at 37 C and 5% CO2 for 5 hr. One uL of LiveBLAzer B/G FRET substrate (Life Technologies) was added using a Flying Reagent Dispenser (FRD, Aurora Discovery, San Diego, CA) and the plates were incubated at room temperature for 2 hr. Fluorescence intensity (405 nm excitation, 460 nm and 530 nm emissions) was measured using an Envision plate reader (PerkinElmer, Shelton, CT). For cytotoxicity read, 4 uL of CellTiter-Glo reagent (Promega Corporation, Madison, WI) was added to each well of the assay plates using FRD. After 30 min incubation at room temperature, the luminescence intensity was measured using ViewLux plate reader (PerkinElmer).
With `O=C(c1ccccc1)c1ccc(O)cc1`, the “viability change, negative = cytotoxic” value is -3.03%.

In the case of `CC(C)(O)c1coc(S(=O)(=O)NC(=O)Nc2c3c(cc4c2CCC4)CCC3)c1`, the “viability change, negative = cytotoxic” value is 3.63%.

In the case of `CNS(=O)(=O)c1cc(C(=O)N2CCC(CCN3C4CCC3CC(n3c(C)nc5ccccc53)C4)(c3cccc(F)c3)CC2)c(Cl)cc1F` (stereo not given), the “viability change, negative = cytotoxic” value was -5.76%.

Regarding `O=C(O)CO`, the “viability change, negative = cytotoxic” value was 24.7%.

For the compound `Cc1ccc(N(CC2=NCCN2)c2cccc(O)c2)cc1`, the “viability change, negative = cytotoxic” value was 0.646% [at 35.3 µM].

On to `O=C(O)CN1C(=O)c2cccc3cccc(c23)C1=O`, for which the “viability change, negative = cytotoxic” value is -2.05% [at 35.3 µM]. Next, `CC[C@H]1OC(=O)[C@H](C)[C@@H](O[C@H]2C[C@@](C)(OC)[C@@H](O)[C@H](C)O2)[C@H](C)[C@@H](O[C@@H]2O[C@H](C)C[C@H](N(C)C)[C@H]2O)[C@](C)(O)C[C@@H](C)C(=O)[C@H](C)[C@@H](O)[C@]1(C)O`: 13.5% [at 35.3 µM]; `O=C(O)CCCc1c[nH]c2ccccc12`: 3.23%.

Consider `O=C(O)CCC(=O)OC[C@@H](NC(=O)C(Cl)Cl)[C@H](O)c1ccc([N+](=O)[O-])cc1`, for which the “viability change, negative = cytotoxic” value is -15.6% [at 35.3 µM]. Next, `CCSC(=O)N(CC)CC`: 0.131%. Turning to `CSCC[C@H](NC(=O)[C@H](Cc1c[nH]c2ccccc12)NC(=O)CCNC(=O)OC(C)(C)C)C(=O)N[C@@H](CC(=O)O)C(=O)N[C@@H](Cc1ccccc1)C(N)=O`, the “viability change, negative = cytotoxic” value is 6.12% [at 35.3 µM]. Consider `O=C1OC(=O)c2c(Br)c(Br)c(Br)c(Br)c21`, for which the “viability change, negative = cytotoxic” value was 0.124%.

As for `O=C(O)c1cccc(C[C@@H]2COc3ccc(OCc4nc5cc(F)ccc5s4)cc3[C@@H]2O)c1`, the “viability change, negative = cytotoxic” value is 0.841%. Next, `CCN(CC)CC(=O)Nc1c(C)cccc1C(=O)OC`: 0.741% [at 35.3 µM]; `COC(=O)CC(C(C)=O)C(=O)OC` (stereo not given): 0.883%.

On to `CN(C)CC/C=C1\c2ccccc2Sc2ccc(Cl)cc21`, for which the “viability change, negative = cytotoxic” value was -29.3% [at 35.3 µM]. For `O=C(O)CNC(=O)c1ccccc1I` the value was -1.31% [at 35.3 µM]; for `COC(=O)C1=C(C)NC(C)=C(C(=O)OC(C)(C)CN(C)CCC(c2ccccc2)c2ccccc2)C1c1cccc([N+](=O)[O-])c1` (stereo not given), -24.2% [at 35.3 µM]; for `CCCCC[C@H](O)/C=C/[C@H]1[C@H](O)CC(=O)[C@@H]1C/C=C\CCCC(=O)O`, 0.557% [at 35.3 µM]. Next, `CC(=O)NNC(C)=O`: 2.87%. For `O=C(Oc1ccccc1)c1ccc2ccccc2c1O` the value was -12.4%; for `COc1ccc(C(=O)NCc2ccc(OCCN(C)C)cc2)cc1OC`, 5.88% [at 35.3 µM]. For `CC(C)C(=O)OCCOc1ccccc1`, the “viability change, negative = cytotoxic” value was 1.73%. With `C1=CCC2CC=CC2C1` (stereo not given), the “viability change, negative = cytotoxic” value was -12.8%. Next, `CC(C)C(O)C(C)(C)CO` (stereo not given): -2.08%; `CC1C(C)(C)C2=C(C(=O)CCC2)C1(C)C` (stereo not given): 13.4%. Next, `CCCCCC`: -9.99%; `CC(C(=O)O)c1ccc(C(=O)c2cccs2)cc1` (stereo not given): 5.47% [at 35.3 µM]; `CC(CCc1ccc(O)cc1)NCCc1ccc(O)c(O)c1` (stereo not given): -0.387% [at 35.3 µM]. Next, `OCC(CO)n1cnc(-c2ccc(F)cc2)c1-c1ccnc(Oc2ccccc2)n1`: 0.608%; `COc1ccc(C2C(=O)c3ccccc3C2=O)cc1`: 2.38% [at 35.3 µM]. Regarding `COc1cc(C(C)=O)ccc1OCCCN1CCC(c2noc3cc(F)ccc23)CC1`, the “viability change, negative = cytotoxic” value is 0.527% [at 35.3 µM]. For `CC(=O)Oc1cccc(O)c1` the value was 5.66% [at 35.3 µM]. Next, `Nc1ccc(N=Nc2ccc(N)cc2)cc1`: -0.0935% [at 35.3 µM]. On to `Cc1ccc(S(=O)(=O)NC(=O)NC2CCCCC2)cc1`, for which the “viability change, negative = cytotoxic” value was 7.5% [at 35.3 µM]. As for `O=S(=O)(O)CO`, the “viability change, negative = cytotoxic” value was 1.05%. Next, `FC(F)(F)C(F)(F)C(F)(F)C(F)(F)CCI`: 1.85% [at 35.3 µM]. Next, `CC12CC3CC(C)(C1)CC(N)(C3)C2`: -6.21% [at 35.3 µM]. With `COc1cc(S(=O)(=O)Nc2ccccc2)c(OC)cc1N`, the “viability change, negative = cytotoxic” value is 5.53%. Next, `O[C@@H](CNC[C@H](O)[C@H]1CCc2cc(F)ccc2O1)[C@@H]1CCc2cc(F)ccc2O1`: -18.8% [at 35.3 µM].
